Test results reported in PubChem BioAssay AID588335 (The Scripps Research Institute Molecular Screening Center, 2011).
Among all 360,000 compounds or so, about 4,500 (1.2%) were called active. This is one part of a sample in which actives are shown more often than they occur. Rule as the data show it: active = inhibition above about 30%; inactive = the rest.

assay: inhibition of GDH and TPI enzymes – biochemical, absorbance, full deck, artefact control for M. tuberculosis FBA inhibitor project, primary screen (AID 588335); conditions: GDH-TPI coupled enzyme counterscreen, NADH absorbance; at 4.8 µM; hits give high values;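 also: 0% = DMSO wells and 100% = wells lacking the enzyme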

SMILES	inhibition
CCCc1ccc(-c2c(C)sc(NC(=O)c3ccnn3C)c2C#N)cc1	17.4% (inactive)
O=C(NNS(=O)(=O)c1ccccc1C(F)(F)F)c1cc2ncc(C(F)(F)F)cc2s1	12.3% (inactive)
O=C(N/N=C/c1ccsc1)c1cc(O)cc(O)c1	4.09% (inactive)
CCN(CC)c1ccc(/C=N/NC(=O)CNC(=O)c2cccnc2)cc1	33.1% (active)
COc1ccc2nc(NC(=O)c3ccc(Br)s3)sc2c1	32.7% (active)
COc1cc(/C=C(/NC(=O)c2ccccc2)C(=O)Nc2cccc(O)c2)c([N+](=O)[O-])cc1OC	11.6% (inactive)
Clc1cc(-c2ccc(/C=N/n3cnnc3)o2)ccc1Br	18.6% (inactive)
Cc1ccc(O)c(CCc2ccccc2)n1	5.82% (inactive)
O=C1C2C3C=CC(C4CC34)C2C(=O)N1/N=C/c1ccc(-c2ccccc2[N+](=O)[O-])o1 (stereo not drawn)	50.6% (active)
Cc1ccc(/C=N/NC(=O)COc2ccccc2-c2ccccc2)cc1	5.68% (inactive)
Oc1ccc(C2Nc3cccc4cccc(c34)N2)cc1	32.9% (active)
Cc1cc(NC(=O)CN2C(=O)NC(C)(CCc3ccccc3)C2=O)no1 (stereo not drawn)	-0.61% (inactive)
CCCSC1=C(C#N)C(c2ccccc2C)C(C(=O)OC)C(=O)N1 (stereo not drawn)	3.67% (inactive)
Fc1ccccc1/C=N/Nc1cc(N2CCCCC2)ncn1	18.5% (inactive)
CCOc1cc(C2/C(=C(/O)c3ccc(S(=O)(=O)N4CCCCC4)cc3)C(=O)C(=O)N2CCOC)ccc1O (stereo not drawn)	0.74% (inactive)
COCCNc1nc(N)c([N+](=O)[O-])c(NCCO)n1	26.7% (inactive)
COC(=O)c1cnn2c(C(F)(F)F)cc(-c3ccco3)nc12	16.7% (inactive)
COc1ccc2c(c1)C(=O)CC(c1ccccc1)O2 (stereo not drawn)	0.86% (inactive)
CN1CCN(CCNC(=O)Nc2ccc([N+](=O)[O-])cc2)CC1	35.1% (active)
CC(C(=O)NC1CCCCC1)N1C(=O)c2cccc3cccc1c23 (stereo not drawn)	8.59% (inactive)
COc1ccc(-c2ccc(Nc3ccc(S(=O)(=O)N4CCCC4)cc3)nn2)cc1OC	50.4% (active)
CC(=O)c1cnc(-c2ccccc2)s1	10.1% (inactive)
CC(=O)c1ccc(N2CCN(C(=O)C3CCN(S(=O)(=O)c4ccc5c(c4)CC(C)N5C(=O)C4CC4)CC3)CC2)cc1 (stereo not drawn)	23.5% (inactive)
CN(C)c1ccc(Nc2c3c4c(cccc4n(C)c2=O)C(=O)c2ccccc2-3)cc1	5.68% (inactive)

SMILES	inhibition
CCc1nnc(NC(=O)[C@@H](NC(=O)c2cccc(C)c2)C(C)C)s1	-6.25% (inactive)
Cc1ccc(S(=O)(=O)N(NC2=NS(=O)(=O)c3ccccc32)C(=O)c2ccccc2)cc1	4.78% (inactive)
Cc1nc2ccccc2c(C)c1C(=O)c1ccc(F)cc1	-2.59% (inactive)
Cc1cccc(NC(=O)/C=C/c2ccc3c(c2)OCO3)n1	28.3% (inactive)
CCOC(=O)Cn1c(=O)n(Cc2ccc(OC)cc2)c(=O)c2cccnc21	5% (inactive)
Cc1ccc(NC(=O)CS(=O)CC(=O)N(c2ccccc2)C(C)C(=O)NC2CCCC2)cc1 (stereo not drawn)	7.17% (inactive)
CCCCn1c(N)c(N(CCC(C)C)C(=O)COC(=O)c2ccc(CC)cc2)c(=O)[nH]c1=O	9.06% (inactive)
Cc1ccc(NC(=O)C(=O)NCc2ccco2)c(C)c1	2.52% (inactive)
O=C(NNc1ccccc1Cl)C(O)(c1cccc(C(F)(F)F)c1)c1cccc(C(F)(F)F)c1	10.2% (inactive)
COc1ccc(CCNC(=O)COC(=O)Cc2cccc(F)c2)cc1	-8.97% (inactive)
Cc1ccc(C(=O)O)cc1N1C(=O)CCCC1=O	2.24% (inactive)
O=C(Nc1ccc(N2CCOCC2)cc1)c1cccc2c(-c3ccc(F)c(F)c3)coc12	1.77% (inactive)
CCN(CC)c1ccc(NC(=O)CCc2nnc3ccc(N4CCCCC4)nn23)c(C)c1	13.9% (inactive)
Cc1ccc(S(=O)(=O)N2CCCC2CO)cc1 (stereo not drawn)	-4.78% (inactive)
COc1ccc(N/N=C2/CCCCC2=O)cc1	1.13% (inactive)
CCC(C)C1(C2CCCC2)NC(=O)NC1=O (stereo not drawn)	0.88% (inactive)
CN1CCN(c2ncc3c(n2)CC(c2ccccc2F)CC3=O)CC1 (stereo not drawn)	4.15% (inactive)
O=C(Cc1ccsc1)N1CCN(S(=O)(=O)c2cc(C(F)(F)F)cc(C(F)(F)F)c2)CC1	6.47% (inactive)
CCCCNC(=O)N1CCN(S(C)(=O)=O)CC1	-0.96% (inactive)
COCCCN(C(=S)Nc1c(C)cc(C)cc1C)C(C)c1ccncc1 (stereo not drawn)	-1.1% (inactive)
O=C1CSC(=S)N1/N=C/c1ccc(O)c([N+](=O)[O-])c1	1.6% (inactive)
O=C(Nc1ccc(OC(F)(F)F)cc1)c1ccc2c(c1)no[n+]2[O-]	4.41% (inactive)
COc1ccc(C=C2CCC3C(CCCC34OCCO4)C2=O)cc1 (stereo not drawn)	25.5% (inactive)
CC(=O)c1ccc(N2CCN(C(=O)CCNC(=O)Cn3ccc4ccccc4c3=O)CC2)cc1	34.2% (active)

SMILES	inhibition
C/C(=C(\C#N)C(=O)NCCCN1CCOCC1)N(C)C	7.8% (inactive)
CC(C)=N/N=C1/NC(=O)C(Cc2ccccc2)S1 (stereo not drawn)	1.52% (inactive)
CC1(C(=O)Nc2cccc(Oc3ccccc3)c2)CCN1Cc1ccccc1Cl (stereo not drawn)	11.5% (inactive)
CC1(C(=O)NS(=O)(=O)c2cccc(F)c2)CCN1C(=O)Cc1ccc(Cl)cc1Cl (stereo not drawn)	1.79% (inactive)
COc1ccc(S(=O)(=O)N2CCCCCC2)cc1NC(=O)Cc1ccc(OC)c(OC)c1	-2.16% (inactive)
COc1cc(C(=O)N/C(=C\c2cn(C)c3ccccc23)C(=O)N2CCOCC2)cc(OC)c1OC	33.6% (active)
CC(C)(C)OC(=O)N/N=C/c1ccc(C(=O)O)cc1	-4.41% (inactive)
CCOC(=O)/C=c1\s/c(=C\c2ccccc2OC)c(=O)n1CC(=O)N1CCOCC1	33.3% (active)
O=C(CN1C(=O)S/C(=C\c2ccccc2Cl)C1=O)NC1C=CS(=O)(=O)C1 (stereo not drawn)	35.4% (active)
Cn1c(SCC(=O)N2CCOCC2)nnc1-c1ccc(NC(=O)c2ccccc2F)cc1	0% (inactive)
CCCn1nc(NS(=O)(=O)c2ccc(F)cc2)c2cc3ccccc3nc21	6.9% (inactive)
COc1ccc(/C=C(/NC(=O)c2ccc(C)cc2)c2nc3ccccc3[nH]2)cc1OC	46.6% (active)
O=C(ON=C1CCN(S(=O)(=O)c2ccccc2)CC1)c1ccc(Cl)cc1	4.57% (inactive)
COc1cccc(NC(=O)COC(=O)/C=C/c2ccco2)c1	6.67% (inactive)
CC(=O)C1=C(O)C(=O)N(c2ccc(S(N)(=O)=O)cc2)C1c1ccccc1F (stereo not drawn)	32.2% (active)
CCCCOc1ccc(C(=O)N/C(=C/C=C/c2ccccc2)C(=O)N2CCOCC2)cc1	20.1% (inactive)
COC(=O)c1ccc(Nc2ncnc3sccc23)cc1	8.09% (inactive)
Cc1ccccc1-n1c(C)cc(/C=N/NC(=O)c2ccc(CN3CCOCC3)cc2)c1C	18.1% (inactive)
CCOc1cc(/C=N/NC(=O)CN2CCCCC2)ccc1O	21.8% (inactive)
COc1cccc(N2CCN(c3ccc4nnc(CCC(=O)N5CCN(C)CC5)n4n3)CC2)c1	-6.09% (inactive)
Cc1cc(C(=O)N/N=C/c2ccc(O)c([N+](=O)[O-])c2)c(C)n1-c1ccc(F)cc1	51.7% (active)
O=C(/C=C/c1ccco1)NC(=S)Nc1ccccc1Br	35.7% (active)
CN1CCN(CCNC(=O)Nc2ccccc2[N+](=O)[O-])CC1	1.97% (inactive)
CC(C)C(=O)N1CC(=O)Nc2ccc(F)cc2C1c1ccc(F)cc1 (stereo not drawn)	2.76% (inactive)

SMILES	inhibition
Cc1cc(/C=C2/SC(=O)N(CC(=O)N3CCCC3)C2=O)ccc1N1CCOCC1	1.85% (inactive)
CC(=O)c1ccc(Nc2nc(C(N)c3ccccc3)cs2)cc1 (stereo not drawn)	32% (active)
Cc1ccc(-c2nc3ccccc3[nH]c2=O)cc1	32.1% (active)
Cc1cc(/C=N/NC(=O)CC2(C)OCCO2)c(C)n1-c1ccc(Cl)c(Cl)c1	0.72% (inactive)
CCOC(=O)c1c(NC(=S)SC)sc(C(=O)N2CCc3ccccc3C2)c1C	1.83% (inactive)
COc1cc(/C=N/NC(=S)Nc2cccnc2)cc(OC)c1O	31.5% (active)
Cc1ccc(/C=N/NC(=O)C(NC(=O)c2ccccc2)c2n[nH]c(=O)c3ccccc23)cc1 (stereo not drawn)	1.58% (inactive)
COc1ccccc1CCNC(=O)CN1C(=O)NC2(CCCC2)C1=O	7.91% (inactive)
Cc1noc(C)c1COc1ccc2ccc(=O)oc2c1	6.47% (inactive)
COc1ccc(C2=Nn3c(nnc3-c3ccccc3OC)SC2)cc1OC1CCCC1	31.1% (active)
CC1(C)CC(=O)C=C(NCc2ccncc2)C1	0.7% (inactive)
CCOC(=O)N/N=C/c1cn(Cc2ccccc2Cl)c2ccccc12	17% (inactive)
CC(=CCOc1ccc2ccc(=O)oc2c1)C1=CC(=O)C(C)(C)O1	32.7% (active)
COCc1ccc(C(=O)N2CCc3c([nH]c4ccccc34)C2c2ccccn2)s1 (stereo not drawn)	-1.89% (inactive)
O=C(COC(=O)/C=C/c1cn(-c2ccccc2)nc1-c1cccnc1)Nc1ccc(Cl)cc1Cl	-1.11% (inactive)
CCN(CCn1cccn1)Cc1cn[nH]c1-c1ccc(OC)cc1F	0.63% (inactive)
O=C1CC(c2ccccc2)C(=O)N2C(=O)CC(c3ccccc3)C(=O)N12 (stereo not drawn)	1.76% (inactive)
CC(C)OC(=O)c1ccc(COc2ccc3ccc(=O)oc3c2)o1	6.9% (inactive)
CCOC(=O)C=Cc1ccc(C(=O)OCC)[nH]1	46.3% (active)
CN(C(=O)CC(NC(=O)c1ccccc1)(c1ccccc1)c1ccccc1)c1ccccc1	-10.6% (inactive)
COc1ccccc1C(C)NC(=O)Cc1ccsc1 (stereo not drawn)	6.79% (inactive)
